Data: PubChem BioAssay
Calls of active or inactive are those of the source.

Assays:
[1] = system: Plasmodium falciparum Sir2 (PF13_0152, Sir2A); assay: Plasmodium falciparum Sir2A binding compounds – biochemical, small-molecule microarray, 635 nm fluorescence, primary screen (AID 1098); conditions: fluorescence 635 nm, higher = more signal;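 further: score merges spot fluorescence intensity with its signal-to-noise ratio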
[2] = probe aDKK1 binding to arrayed compounds – biochemical, biotinylated probe, 635/667 nm fluorescence, primary screen (AID 1099); conditions: small-molecule microarray, higher = more signal;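 further: score merges 667nm spot fluorescence with signal to noise across triplicate slides; reference of the scale not given here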
[3] = probe aCHRDL2 binding to arrayed compounds – biochemical, biotinylated probe, 635/667 nm fluorescence, primary screen (AID 1100); conditions: small-molecule microarray, higher = more signal
[4] = change in splice reporter luminescence, either direction, cell-based, HEK293, spliceosome inhibition project, primary screen (AID 1101); conditions: HEK293 splicing luciferase reporter, 24 h, higher = more signal, called active from +8 up or from −8 down;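 further: HEK293 cells carrying a splicing-competent luciferase reporter gene; test concentration not given here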
[5] = target: Fibroblast growth factor 10 (Homo sapiens) (UniProt O15520); assay: compounds binding fibroblast growth factor 10 – biochemical, small-molecule microarray, 635 nm fluorescence, primary screen (AID 1102); conditions: FGF10 binding, fluorescence 635 nm, higher = more signal
[6] = system: glycogen synthase kinase-3 (GSK3A per assay name; protocol says GSK3B); assay: compounds binding glycogen synthase kinase-3 – biochemical, small-molecule microarray, 635 nm fluorescence, GSK3A, primary screen (AID 1103); conditions: fluorescence 635 nm, higher = more signal; further: the record names both GSK3A and GSK3B
[7] = target: Epidermal growth factor receptor (Homo sapiens) (UniProt P00533); assay: compounds binding epidermal growth factor receptor – biochemical, small-molecule microarray, 635 nm fluorescence, primary screen (AID 1104); conditions: EGFR binding, higher = more signal;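 further: score merges 667 nm emission intensity with spot signal to noise over triplicate slides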
[8] = target: Follistatin-related protein 3 (Homo sapiens) (UniProt O95633); assay: compounds binding follistatin-related protein 3 – biochemical, small-molecule microarray, 635 nm fluorescence, primary screen (AID 1105); conditions: FSTL3 binding, higher = more signal;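 further: score merges emission near 667 nm and signal to noise per printed spot across three slides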
[9] = target: Dickkopf-related protein 1 (Homo sapiens) (UniProt O94907); assay: small molecules binding DKK1 protein – biochemical, small-molecule microarray, 635 nm fluorescence scan, primary screen (AID 1106); conditions: higher = more signal;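 further: score merges emission near 667 nm with signal to noise over three replicate slides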
[10] = system: Inhibin beta A chain (activin A); assay: small molecules binding activin A – biochemical, small-molecule microarray, 635 nm fluorescence scan, primary screen (AID 1107); conditions: INHBA, higher = more signal;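 further: mouse activin A protein probed at 4.33 µg/mL on printed slides; score merges bound-protein fluorescence near 667 nm with spot signal-to-noise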

Chain of Epidermal growth factor receptor (Homo sapiens) (P00533 whole entry, looked up): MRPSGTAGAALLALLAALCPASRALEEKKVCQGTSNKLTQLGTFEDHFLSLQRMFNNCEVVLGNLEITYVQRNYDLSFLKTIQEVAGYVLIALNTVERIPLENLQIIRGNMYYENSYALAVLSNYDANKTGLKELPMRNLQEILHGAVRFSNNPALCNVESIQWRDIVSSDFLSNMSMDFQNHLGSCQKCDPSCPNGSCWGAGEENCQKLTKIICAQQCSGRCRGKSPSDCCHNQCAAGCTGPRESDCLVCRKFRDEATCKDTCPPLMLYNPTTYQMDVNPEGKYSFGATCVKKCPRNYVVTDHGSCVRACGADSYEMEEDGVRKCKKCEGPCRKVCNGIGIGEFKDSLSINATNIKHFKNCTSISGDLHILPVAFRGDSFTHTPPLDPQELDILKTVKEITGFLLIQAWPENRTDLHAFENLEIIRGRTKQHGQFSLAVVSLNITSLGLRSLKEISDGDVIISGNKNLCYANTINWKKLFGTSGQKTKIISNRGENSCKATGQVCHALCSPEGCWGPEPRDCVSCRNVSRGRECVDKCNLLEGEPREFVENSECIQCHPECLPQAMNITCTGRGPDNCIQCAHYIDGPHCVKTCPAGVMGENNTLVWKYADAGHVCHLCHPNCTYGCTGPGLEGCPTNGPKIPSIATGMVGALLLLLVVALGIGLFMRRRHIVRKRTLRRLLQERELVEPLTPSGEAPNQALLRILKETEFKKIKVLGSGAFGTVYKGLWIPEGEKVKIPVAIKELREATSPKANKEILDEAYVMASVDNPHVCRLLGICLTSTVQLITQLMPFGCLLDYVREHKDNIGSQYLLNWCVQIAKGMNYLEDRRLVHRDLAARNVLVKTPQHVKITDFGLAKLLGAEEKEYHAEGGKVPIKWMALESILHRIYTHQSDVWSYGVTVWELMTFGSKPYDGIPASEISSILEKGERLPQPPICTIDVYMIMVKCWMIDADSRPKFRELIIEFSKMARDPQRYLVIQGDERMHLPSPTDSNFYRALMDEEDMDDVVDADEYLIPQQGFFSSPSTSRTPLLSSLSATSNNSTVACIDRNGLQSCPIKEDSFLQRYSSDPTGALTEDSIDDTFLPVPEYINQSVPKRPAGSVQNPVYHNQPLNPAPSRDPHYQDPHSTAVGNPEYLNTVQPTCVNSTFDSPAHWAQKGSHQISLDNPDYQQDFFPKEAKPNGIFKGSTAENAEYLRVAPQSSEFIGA
Chain of Dickkopf-related protein 1 (Homo sapiens) (O94907 whole entry, looked up): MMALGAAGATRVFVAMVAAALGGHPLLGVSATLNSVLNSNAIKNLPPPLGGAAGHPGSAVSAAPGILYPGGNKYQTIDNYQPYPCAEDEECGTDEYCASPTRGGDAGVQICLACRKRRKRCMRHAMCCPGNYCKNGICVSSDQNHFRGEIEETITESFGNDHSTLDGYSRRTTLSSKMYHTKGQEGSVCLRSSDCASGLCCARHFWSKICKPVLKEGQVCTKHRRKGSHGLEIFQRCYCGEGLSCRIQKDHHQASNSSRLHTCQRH
Chain of Fibroblast growth factor 10 (Homo sapiens) (O15520 whole entry, looked up): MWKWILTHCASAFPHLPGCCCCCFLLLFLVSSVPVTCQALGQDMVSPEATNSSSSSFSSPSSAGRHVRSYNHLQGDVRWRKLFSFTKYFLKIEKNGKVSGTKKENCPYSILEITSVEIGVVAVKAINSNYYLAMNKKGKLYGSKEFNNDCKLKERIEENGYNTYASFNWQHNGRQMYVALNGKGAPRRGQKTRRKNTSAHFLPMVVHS
Chain of Follistatin-related protein 3 (Homo sapiens) (O95633 whole entry, looked up): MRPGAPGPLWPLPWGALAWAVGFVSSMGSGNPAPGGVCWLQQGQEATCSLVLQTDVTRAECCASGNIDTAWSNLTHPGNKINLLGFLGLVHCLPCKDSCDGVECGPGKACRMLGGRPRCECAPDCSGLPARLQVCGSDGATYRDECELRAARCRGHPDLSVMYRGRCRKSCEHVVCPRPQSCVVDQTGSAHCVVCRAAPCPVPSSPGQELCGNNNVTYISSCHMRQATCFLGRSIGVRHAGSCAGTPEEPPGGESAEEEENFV

Row | SMILES | composite z-score [1] | composite z-score [2] | composite z-score [3] | z-score [4] | composite z-score [5] | composite z-score [6] | composite z-score [7] | composite z-score [8] | composite z-score [9] | composite z-score [10]
1 | CCN1C(=O)[C@H]2[C@H]3[C@H](O)[C@H](O)CC(=NOC(C)CN4CCCc5nc(C)c(C)cc54)[C@@H]3CC[C@H]2C1=O (stereo not given in full) | 0.333 | 0.0478 | -0.598 | 0.189 (inactive) | 0.784 | 0.901 | 0.692 | 0.783 | 0.713 | 0.907
2 | CCOC(=O)[C@H](Cc1ccccc1)NC(=O)CCC1CC(OC(=O)NCc2cccc3ccccc23)CC2(CCCC(COC(=O)NCC3CCCCC3)O2)O1 (stereo not given in full) | 0.889 | -0.21 | -0.53 | -0.815 (inactive) | 0.781 | 0.805 | 0.604 | 0.872 | 0.795 | 0.381
3 | COC(=O)[C@H](CCSC)NC(=O)CC=C[C@@H](C)CO | -0.0481 | -0.34 | -1.47 | -0.0982 (inactive) | 1.26 | 1.28 | 1.53 | 1.46 | 1.97 | -1.91
4 | CO[C@H]1C[C@@H]2C[C@H](O)CC(CC(=O)O[C@@H](C=CCC(C)C)C[C@@H]3CC[C@H](C)[C@@H](C1)O3)O2 | 1.02 | -0.205 | -0.594 | -0.278 (inactive) | 0.682 | 1.29 | 0.595 | 0.808 | 1.13 | 0.0531
5 | CC(CCN1CCc2nc(-c3ccccc3)c(-c3ccccc3)cc2C1)=NO[C@H](C)c1cn([C@H](CO)Cc2ccccc2)nn1 | 0.343 | -0.0154 | 0.407 | -0.534 (inactive) | -0.356 | -0.135 | -0.0273 | 0.177 | -0.193 | 1.09
6 | C[C@@H]1CC[C@H]2C(=O)OC(CN3C(=O)c4ccccc4C3=O)CN2[C@H]1c1ccc(Br)cc1 (stereo not given in full) | 0.532 | -0.117 | -0.0788 | 0.5 (inactive) | 0.398 | -0.0067 | 0.13 | -0.234 | 0.383 | 0.74
7 | C[C@H]1CC[C@H]2C(=O)OC(COc3ccc(C(C)(C)C)cc3)CN2[C@@H]1c1ccc(Br)cc1 (stereo not given in full) | 0.528 | -0.254 | -0.242 | -0.216 (inactive) | 0.172 | 0.364 | -0.128 | 0.58 | -0.039 | 0.451
8 | C[C@@H](c1ccccc1)N1C(=O)[C@H]2[C@H]3[C@H](O)[C@H](O)CC(=NNC(=O)OCc4ccccc4)[C@@H]3CC[C@H]2C1=O | 0.404 | -0.657 | -1.57 | 0.574 (inactive) | -0.0948 | 1.25 | 0.845 | 1.5 | 1.94 | 1.56
9 | CC(=O)OC[C@H]1O[C@@H](ON=C(C)CCN2CCCCc3nc(C)c(C)cc32)[C@H](OC(C)=O)[C@@H](OC(C)=O)[C@@H]1OC(C)=O | 0.834 | -0.208 | -0.664 | -1.29 (inactive) | 1.23 | 1.19 | 1.11 | 1.28 | 1.39 | 0.328
10 | C[C@@H]1CC[C@H]2C(=O)N3[C@@H](CC[C@@H](C)[C@@H]3c3ccc(Br)cc3)C(=O)N2[C@H]1c1ccc(Br)cc1 | 0.223 | -0.339 | -0.355 | -0.628 (inactive) | 0.592 | -0.0161 | 0.278 | 0.384 | 0.605 | 0.22
11 | COC(=O)[C@H](C)NC(=O)CCC1CC(OC(=O)NCc2ccc3c(c2)OCO3)CC2(CCCC(COC(=O)NCc3ccccc3)O2)O1 (stereo not given in full) | 0.343 | -0.172 | -0.612 | -0.66 (inactive) | 0.894 | 0.821 | 0.293 | 0.832 | 0.893 | -0.0611
12 | CO[C@H]1COC(=O)CCC[C@H](C)[C@H](OC)COC(=O)CC=C[C@@H]1C | 1.49 | -0.427 | -0.931 | -1.39 (inactive) | -0.0317 | 0.0951 | 0.822 | 1.04 | 0.872 | 1.43
13 | CCCNC(=O)OC[C@H]1O[C@H](CCON=C2c3cc(OC)ccc3O[C@H](c3cccc(OC)c3)[C@H]2O)C=C[C@@H]1Oc1ccc(OC)cc1 | 0.204 | 0.0079 | -0.0136 | -0.553 (inactive) | 0.744 | 0.21 | 0.474 | 0.54 | 0.273 | -0.479
14 | C[C@H]1CC[C@@H](C(=O)O)N[C@@H]1c1cccc(N2CCCC2=O)c1 | 0.0371 | -0.154 | -0.496 | -0.00389 (inactive) | 0.184 | 0.631 | 0.376 | 0.285 | 0.153 | 0.292
15 | CO[C@H]1COC(=O)CC=C[C@H](C)[C@H](OC)COC(=O)[C@@H](C)NC(=O)CC=C[C@@H]1C | 1.65 | -0.407 | -1.19 | -0.59 (inactive) | 0.777 | 0.507 | 0.383 | 1.36 | 1.56 | 1.64
16 | COc1ccc(-c2cnnc(CCCn3ccnc3-c3ccccc3)n2)cc1 | 0.442 | 0.0096 | -0.592 | -1.04 (inactive) | 0.7 | 0.7 | 0.929 | 1.37 | 1.02 | 0.327
17 | CC(=O)OC[C@H]1O[C@@H](ON=C(C)CCC(=O)OC[C@H]2O[C@H](C#Cc3ccccc3)C=C[C@@H]2Oc2ccc(C)cc2)[C@H](OC(C)=O)[C@@H](OC(C)=O)[C@@H]1OC(C)=O | 0.888 | -0.148 | -0.561 | -0.188 (inactive) | 0.782 | 1.11 | 0.603 | 0.786 | 0.911 | -0.0231
18 | CC(=O)OC[C@H]1O[C@H](CC=NOC(C)CN2CCCc3nc(C)c(C)cc32)C=C[C@@H]1OC(C)=O (stereo not given in full) | 0.104 | -0.104 | -0.457 | 0.184 (inactive) | 0.708 | 0.961 | 0.383 | 0.834 | 0.578 | 0.8
19 | O=C(NN=C1C[C@@H](O)[C@@H](O)[C@@H]2[C@@H]3C(=O)N(c4ccc(F)cc4F)C(=O)[C@@H]3CC[C@H]12)OCc1ccccc1 | 0.705 | 0.052 | 0.793 | 0.267 (inactive) | 0.379 | 0.131 | -0.0295 | 0.385 | -0.118 | 0.0132
20 | Cc1ccc(S(=O)(=O)N[C@@H]2COC(=O)CC=C[C@@H](C)[C@H](NS(=O)(=O)c3ccc(C)cc3)COC(=O)[C@H](C)NC(=O)CC=C[C@H]2C)cc1 | -0.267 | -0.472 | -0.684 | -0.294 (inactive) | -0.0861 | -0.0951 | 0.0994 | 0.129 | 0.123 | 1.27
21 | O=C1[C@H]2CCn3c(=O)n(Cc4cc5c(cc4Cl)OCO5)c(=O)n3[C@H]2[C@H](O)[C@@H]2O[C@H]12 | 0.652 | -0.374 | -0.604 | 0.726 (inactive) | -0.41 | -0.734 | 0.413 | -0.0989 | 0.552 | 0.73
22 | CCOC(=O)[C@H](CC(C)C)NC(=O)CCC1CC(OC(=O)NCCc2ccc(F)cc2)CC2(CCCC(COC(=O)NCCOC)O2)O1 (stereo not given in full) | 0.745 | 0.0045 | -0.411 | -0.0891 (inactive) | 1.15 | 0.953 | 0.633 | 1.36 | 0.96 | -0.0586
23 | Cc1cc(C)c(-c2cc([C@H](C)ON=C[C@@H](C)[C@H](OCc3ccccc3)C(C)C)on2)c(C)c1 | -0.761 | -0.143 | -0.0987 | -0.34 (inactive) | 0.149 | -1.17 | -0.101 | -0.0283 | -0.034 | 0.874
24 | C[C@H]1C=CCC(=O)OC[C@H](C)C(=O)N2CCC[C@H]2C(=O)OC1 | 1.01 | -0.235 | -1.53 | -0.0436 (inactive) | 1.47 | 1.29 | 1.73 | 1.48 | 2.11 | -0.626
25 | CC(CCC(=O)OC[C@H]1O[C@H](C#Cc2ccccc2)C=C[C@@H]1Oc1ccc(C)cc1)=NOC(C)CN1CCCc2nc(C)c(C)cc21 (stereo not given in full) | 0.839 | -0.143 | -0.35 | 0.00662 (inactive) | 0.732 | 0.727 | 0.335 | 0.694 | 0.397 | 0.531
26 | C#CCCCON=C1C[C@@H](O)[C@@H](O)[C@@H]2[C@@H]3C(=O)N(C[C@@H]4CCCO4)C(=O)[C@@H]3CC[C@H]12 | 0.407 | -0.201 | -0.346 | 0.44 (inactive) | 0.331 | 0.444 | 0.451 | 0.457 | 0.481 | -0.0374
27 | CC(=O)OC[C@H]1O[C@H](C#CCC2CCCCC2)C=C[C@@H]1OC(C)=O | 1.26 | -0.215 | -0.595 | -0.531 (inactive) | 1.04 | 0.719 | 0.362 | 0.674 | 0.668 | -0.222
